Each structure is given as a SMILES string. “And” between values parts separate entries of the source, which are not always exact repeats. Equal entries are not always repeated. About 83,000 compounds went through this panel and 20% of them were active in at least one assay; those are over-represented in the sample as a whole.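 Single-concentration screen, 48 h exposure, 96-well plates. Endpoint: percent growth. Below 10 = active.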 Unmarked numbers belong to inactive results. The source made the active and inactive calls.

In the first experiment the test system is NCI-H460 lung. The experiment in a line: NCI-60 one-dose screen, 48 h (100 = growth as untreated, 0 = no growth, -100 = all killed). The settings on record: 10 µM. As for the experimental part: Growth inhibition of the NCI-H460 human Non-Small Cell Lung tumor cell line is measured as a screen for anti-cancer activity. Cells are grown in 96 well plates and exposed to the test compound for 48 hours. Compounds are tested at a single concentration, which is 10^-5 M for most compounds. The reported endpoint is percent growth (GI% or GIPRCNT), where numbers from 0 - 100% represent growth inhibition, and numbers from -100% - 0 represent cell death. For example, a value of 40 represents 60% growth inhibition. A value of 0 means no net growth occurred over the course of the experiment. A value of -40 indicates 40% of cells at the beginning of the experiment died by the end of the experiment. A value of -100 means all cells are dead at the end of the experiment.
NCI-60 Human Tumor Cell Lines Screen was performed using the standard one-dose NCI protocol, which is described in more detail at https://dtp.cancer.gov/discovery_development/nci-60/default.htm.
Compounds with GIPRCNT values below 10 were considered active. Activity score was based on GIPRCNT using the following formula: […]
Score is 0 for GIPRCNT values of 100 or above, 50 for GIPRCNT values of 0, and 100 for GIPRCNT values of -100.
Consider `S=C(SSC(=S)N1CCCCC1)N1CCCCC1`, for which the growth is 91.9%.

Staying with this experiment, now noted: 10 µM unless noted.
Consider `COc1ccccc1/C=C(/C)[N+](=O)[O-]`, for which the growth was 87.3% and 107%.

`Cc1ccc(C(=O)OC(C(=O)O)C(OC(=O)c2ccc(C)cc2)C(=O)O)cc1` (stereo not given) (tested in a mixture with another compound): the growth was 52.4%.

On to `Oc1cccc2cccnc12`, for which the growth is 83.7% and 104% and 102%.

Take `CC[C@@]1(O)C[C@H](OC2CC(N(C)C)C(O)C(C)O2)c2c(O)c3c(c(O)c2[C@H]1OC1CC(N(C)C)C(O)C(C)O1)C(=O)c1cccc(O)c1C3=O` (stereo not given in full): the growth was -4.36% (active).

`O=C1c2ccccc2C(=O)C(Cl)C1Cl` (stereo not given): the growth is 101%.

For the compound `Cc1c(N)nc([C@H](CC(N)=O)NC[C@H](N)C(N)=O)nc1C(=O)N[C@H](C(=O)N[C@H](C)[C@@H](O)[C@H](C)C(=O)N[C@H](C(=O)NCCc1nc(-c2nc(C(=O)NCCC[S+](C)C)cs2)cs1)[C@@H](C)O)C(OC1OC(CO)C(O)C(O)C1OC1OC(CO)C(O)C(OC(N)=O)C1O)c1cnc[nH]1` (stereo not given in full), the growth was 23.1% [2.5 µM].

In the case of `CC1=C2C(=O)[C@H]3[C@@H](CC=C4C[C@@H](O)CC[C@@]43C)[C@@H]2CC[C@]12O[C@@H]1C[C@H](C)CN[C@H]1[C@H]2C`, the growth was 100%.

Consider `CC[C@](O)(C(=O)O)c1cc2n(c(=O)c1CO)Cc1cc3ccccc3nc1-2`, for which the growth is -6.64% (active).

For `CCC1(O)CC(OC2CC(N(C)C)C(OC3CC4OC5CC(=O)C(C)OC5OC4C(C)O3)C(C)O2)c2c(cc3c(c2O)C(=O)c2c(O)ccc(O)c2C3=O)C1C(=O)OC` (stereo not given), the growth is -26.3% (active).

In the case of `COc1cccc2c1cc([N+](=O)[O-])c1c(C(=O)O)cc3c(c12)OCO3`, the growth is 33.5% and 106%.

As to `CC[C@@]1(O)C(=O)OCc2c1cc1n(c2=O)Cc2cc3ccccc3nc2-1`, the growth was -25.8% (active).

Regarding `C[C@]12CC[C@H](O)CC1=CC[C@@H]1[C@@H]2CC[C@]2(C)C(=O)CC[C@@H]12`, the growth was 108%.

In the case of `CCCCCCCCCCCC1CCCC(C)N1` (stereo not given), the growth is 87.9%.

With `CC[C@@]1(O)C[C@H](OC2CC(N(C)C)C(OC3CC(O)C(OC4CCC(=O)C(C)O4)C(C)O3)C(C)O2)c2c(cc3c(c2O)C(=O)c2c(O)ccc(O)c2C3=O)[C@H]1C(=O)OC` (stereo not given in full), the growth was -14.4% (active).

As for `CO[C@H](/C(C)=C/C=C/C(C)=C/c1coc(C)n1)[C@H](C)[C@H]1C[C@@H](O)[C@@]2(C)O[C@H]2/C=C/[C@@H](C)[C@@H]2C[C@@H](CC(=O)O2)C[C@H]2O[C@@H]2C(=O)O1`, the growth was 8.2% (active).

As to `CCOC(=O)C(NC(=O)C(Cc1ccc(N(CCCl)CCCl)cc1)NC(C)=O)C(C)C` (stereo not given), the growth is 49.9%.

As to `CC(=O)O[C@H]1C[C@@H]2OC3C=C(C)CCC3(C)[C@@]1(C)[C@@]21CO1` (stereo not given in full), the growth was 0.408% (active) and -3.28% (active).

With `Oc1cc[c]([Hg][Cl])cc1`, the growth was 88.8%.

As for `CC[n+]1c(-c2ccccc2)c2cc(N)ccc2c2ccc(N)cc21`, the growth was 3.56% (active).

On to `Cc1cc(N=Nc2ccccc2C)ccc1N`, for which the growth is 80.7%.

On to `C[C@H]1CCC/C=C/[C@@H]2C[C@H](O)C[C@H]2[C@H](O)/C=C/C(=O)O1`, for which the growth was 8.73% (active).

As to `NCCc1ccc(OCc2ccccc2)c(OCc2ccccc2)c1`, the growth was 60.6%.

Turning to `COC1CC(CC2CCC(C)C(C(C)C(=O)O)O2)OC2(OC(C)(C3CCC(C)(C4OC(C5OC(O)(CO)C(C)CC5C)CC4C)O3)CC2C)C1C` (stereo not given), the growth is 4.73% (active).

On to `COc1ccc(OC)c(/C=C/[N+](=O)[O-])c1`, for which the growth was -4.3% (active).

Turning to `CCC(=O)OC1CCn2c1nc1c2C(=O)C(C)=C(N2CC2)C1=O` (stereo not given), the growth is -23.6% (active).

Consider `COC1=C(C)C(=O)C2=C(C1=O)C(CO)N1C(C#N)C3CC4C(C1C2N1CCOC41)N3C` (stereo not given), for which the growth was -14.9% (active).

With `CC1=C(CO)C2=C(C)C3(CC3)[C@@](C)(O)C(=O)C2=C1`, the growth is -1.95% (active).

`CN1CCN(c2ccc([N+](=O)[O-])c3no[n+]([O-])c23)CC1`: the growth is -61.4% (active).

The same experiment, now with this note: 100 µM.
As to `S=C(SSC(=S)N1CCCCC1)N1CCCCC1`, the growth was -2.57% (active).
